The values below come from PMC7862700, “An all-to-all approach to the identification of sequence-specific readers for epigenetic DNA modifications on cytosine”.

What all share (test): DAPPL (digital affinity profiling via proximity ligation, sequencing); 10 mM Tris-HCl pH 7.5, 50 mM NaCl, 1 mM DTT, 4% glycerol, room temperature, 30 min; GST-TFs on glutathione beads, 16-mer random dsDNA library, 0.1% formaldehyde crosslink after washing; high values mean tight binding
Conditions in all cases: protein: recombinant; tags: N-terminal GST; dsDNA, one strand shown

For one test, the target named is T1, ERF (Homo sapiens, UniProt P50548 1-548).
T1 sequence: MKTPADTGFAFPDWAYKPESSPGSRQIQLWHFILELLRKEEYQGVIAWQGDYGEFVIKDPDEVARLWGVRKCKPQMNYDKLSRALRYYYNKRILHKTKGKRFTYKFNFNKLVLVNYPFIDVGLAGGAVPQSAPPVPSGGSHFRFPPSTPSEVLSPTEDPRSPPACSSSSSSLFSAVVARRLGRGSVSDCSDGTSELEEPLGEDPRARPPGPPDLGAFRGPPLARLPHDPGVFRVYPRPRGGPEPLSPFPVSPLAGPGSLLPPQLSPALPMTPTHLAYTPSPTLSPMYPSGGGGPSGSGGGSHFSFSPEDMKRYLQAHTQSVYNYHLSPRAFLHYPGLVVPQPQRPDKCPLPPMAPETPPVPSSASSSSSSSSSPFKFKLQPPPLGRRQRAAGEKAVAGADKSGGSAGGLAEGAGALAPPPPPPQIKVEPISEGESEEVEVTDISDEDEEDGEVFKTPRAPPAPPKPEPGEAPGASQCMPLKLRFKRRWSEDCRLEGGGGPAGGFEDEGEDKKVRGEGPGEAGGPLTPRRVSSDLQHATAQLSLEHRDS
Summed up:
(§1)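 Binding signal is defined as a hexamer's read frequency for one factor over its frequency for the tag-only sample. To obtain reads, GST-fused human transcription factors were expressed in yeast, captured on glutathione beads, barcoded with DNA and pooled with that sample. Pools met 200 nmole of a 16-mer random double-stranded DNA library in Tris/NaCl/DTT/glycerol buffer for 30 min at room temperature before washing, 0.1% formaldehyde crosslinking, proximity ligation (BsaI/T4 ligase, 1 h, 37 °C), PCR and Illumina NextSeq500 sequencing.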

A further test addresses T2, ETV3L (Homo sapiens, UniProt Q6ZN32 1-361).
T2 sequence: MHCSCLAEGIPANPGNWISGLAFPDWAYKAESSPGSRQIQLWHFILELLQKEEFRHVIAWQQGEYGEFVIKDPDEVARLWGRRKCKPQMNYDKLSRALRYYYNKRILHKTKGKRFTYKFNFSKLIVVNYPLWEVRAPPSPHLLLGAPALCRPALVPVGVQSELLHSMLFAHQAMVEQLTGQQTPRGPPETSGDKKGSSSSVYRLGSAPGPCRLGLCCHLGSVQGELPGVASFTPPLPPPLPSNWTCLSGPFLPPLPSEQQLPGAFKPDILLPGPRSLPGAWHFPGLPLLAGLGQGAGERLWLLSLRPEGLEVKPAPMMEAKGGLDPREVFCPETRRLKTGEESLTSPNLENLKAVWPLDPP
Put shortly: as §1

For a further test, the target named is T3, ETS2 (Homo sapiens, UniProt P15036 1-469).
T3 sequence: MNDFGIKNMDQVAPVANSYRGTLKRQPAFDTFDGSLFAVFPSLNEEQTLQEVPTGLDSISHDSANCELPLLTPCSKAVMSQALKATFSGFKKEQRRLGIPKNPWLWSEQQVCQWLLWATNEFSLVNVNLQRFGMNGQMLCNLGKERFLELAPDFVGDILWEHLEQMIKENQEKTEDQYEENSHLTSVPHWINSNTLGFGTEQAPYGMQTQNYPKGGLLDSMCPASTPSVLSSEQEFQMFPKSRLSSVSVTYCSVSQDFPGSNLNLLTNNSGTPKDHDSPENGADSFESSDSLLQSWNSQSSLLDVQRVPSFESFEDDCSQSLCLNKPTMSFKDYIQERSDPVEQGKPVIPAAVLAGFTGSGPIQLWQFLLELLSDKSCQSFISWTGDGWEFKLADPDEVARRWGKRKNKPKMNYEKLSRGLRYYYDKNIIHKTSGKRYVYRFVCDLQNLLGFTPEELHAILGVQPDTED
Summed up: as §1

The target in another test is T4, SPDEF (Homo sapiens, UniProt O95238 1-335).
T4 sequence: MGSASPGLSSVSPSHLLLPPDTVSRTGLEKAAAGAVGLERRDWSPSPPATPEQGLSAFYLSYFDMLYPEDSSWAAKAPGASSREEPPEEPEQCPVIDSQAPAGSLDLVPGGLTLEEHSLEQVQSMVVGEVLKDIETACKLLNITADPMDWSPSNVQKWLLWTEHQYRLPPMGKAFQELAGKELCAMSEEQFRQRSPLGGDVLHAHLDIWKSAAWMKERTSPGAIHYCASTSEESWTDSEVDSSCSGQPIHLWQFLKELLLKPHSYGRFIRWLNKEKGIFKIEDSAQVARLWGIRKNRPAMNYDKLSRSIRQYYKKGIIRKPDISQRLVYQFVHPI
Put shortly: as §1

A further test deals with T5, ETV7 (Homo sapiens, UniProt Q9Y603 1-341).
T5 sequence: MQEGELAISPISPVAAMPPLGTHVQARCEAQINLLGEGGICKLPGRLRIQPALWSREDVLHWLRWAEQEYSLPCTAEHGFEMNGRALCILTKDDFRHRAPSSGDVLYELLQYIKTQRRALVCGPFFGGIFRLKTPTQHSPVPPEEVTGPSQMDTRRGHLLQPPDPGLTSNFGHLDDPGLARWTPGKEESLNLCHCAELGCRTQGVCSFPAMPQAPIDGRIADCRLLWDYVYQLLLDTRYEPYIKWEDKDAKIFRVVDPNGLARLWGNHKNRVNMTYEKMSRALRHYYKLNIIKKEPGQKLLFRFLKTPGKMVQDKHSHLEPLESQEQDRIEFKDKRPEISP
Summed up:
as §1

In a further test the target is T6, ELF5 (Homo sapiens, UniProt Q9UKW6-2 1-255).
T6 sequence: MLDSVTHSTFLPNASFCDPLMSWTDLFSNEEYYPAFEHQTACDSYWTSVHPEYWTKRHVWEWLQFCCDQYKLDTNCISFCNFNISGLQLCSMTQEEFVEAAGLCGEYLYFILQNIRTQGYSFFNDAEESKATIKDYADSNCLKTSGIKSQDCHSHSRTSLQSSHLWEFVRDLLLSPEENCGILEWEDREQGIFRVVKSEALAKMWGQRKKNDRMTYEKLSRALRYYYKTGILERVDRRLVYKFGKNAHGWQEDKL
Summed up:
as §1

In another test the target is T7, ETV3 (Homo sapiens, UniProt P41162-2 1-143).
T7 sequence: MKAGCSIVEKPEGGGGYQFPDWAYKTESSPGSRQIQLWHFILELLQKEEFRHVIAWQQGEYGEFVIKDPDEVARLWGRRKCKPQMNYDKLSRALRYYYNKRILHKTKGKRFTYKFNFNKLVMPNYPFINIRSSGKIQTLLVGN
Put shortly:
as §1

For a further test, the target named is ETV6 (Homo sapiens, UniProt P41212 1-452). Put shortly:
as §1

Sequence of ETV6 (P41212 whole entry): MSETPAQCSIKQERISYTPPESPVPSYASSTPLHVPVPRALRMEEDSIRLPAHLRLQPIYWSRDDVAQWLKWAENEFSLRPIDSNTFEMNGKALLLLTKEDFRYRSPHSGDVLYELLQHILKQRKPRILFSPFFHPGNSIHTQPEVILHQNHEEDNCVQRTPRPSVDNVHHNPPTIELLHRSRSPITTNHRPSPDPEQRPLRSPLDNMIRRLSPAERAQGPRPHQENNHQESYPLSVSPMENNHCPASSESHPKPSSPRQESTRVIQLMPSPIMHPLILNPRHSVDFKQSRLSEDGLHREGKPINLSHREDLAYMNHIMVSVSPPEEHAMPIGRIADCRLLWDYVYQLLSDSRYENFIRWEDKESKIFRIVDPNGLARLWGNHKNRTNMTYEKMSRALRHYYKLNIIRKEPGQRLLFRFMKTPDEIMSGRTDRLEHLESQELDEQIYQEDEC

Turning to CCCACG, the binding signal is 1.13 fold enrichment (6-mer frequency, TF over GST control) with ERF; 1.05 fold enrichment (6-mer frequency, TF over GST control) with ETV3L; 1.17 fold enrichment (6-mer frequency, TF over GST control) with ETS2; 1.05 fold enrichment (6-mer frequency, TF over GST control) in the test with SPDEF; 1.18 fold enrichment (6-mer frequency, TF over GST control) with ETV7; 1.15 fold enrichment (6-mer frequency, TF over GST control) in the test with ELF5. Further, the binding signal is 1.11 fold enrichment (6-mer frequency, TF over GST control) in the test with ETV3 and 1.09 fold enrichment (6-mer frequency, TF over GST control) with ETV6.
As to ACACAC, the binding signal is 1.14 fold enrichment (6-mer frequency, TF over GST control) with ERF; 1.15 fold enrichment (6-mer frequency, TF over GST control) with ETV3L; 1.17 fold enrichment (6-mer frequency, TF over GST control) with ETS2; 1.14 fold enrichment (6-mer frequency, TF over GST control) in the test with SPDEF; 1.19 fold enrichment (6-mer frequency, TF over GST control) with ETV7; 1.16 fold enrichment (6-mer frequency, TF over GST control) in the test with ELF5. Besides, the binding signal is 1.18 fold enrichment (6-mer frequency, TF over GST control) with ETV3 and 1.21 fold enrichment (6-mer frequency, TF over GST control) in the test with ETV6.
Take GGAACA: the binding signal is 1.01 fold enrichment (6-mer frequency, TF over GST control) in the test with ERF; 1.07 fold enrichment (6-mer frequency, TF over GST control) with ETV3L; 1.08 fold enrichment (6-mer frequency, TF over GST control) with ETS2; 1.15 fold enrichment (6-mer frequency, TF over GST control) in the test with SPDEF; 1.03 fold enrichment (6-mer frequency, TF over GST control) with ETV7; 1.28 fold enrichment (6-mer frequency, TF over GST control) with ELF5. In addition, the binding signal with ETV3 is 1.14 fold enrichment (6-mer frequency, TF over GST control); with ETV6 it was 1.02 fold enrichment (6-mer frequency, TF over GST control).
Regarding ACACAA, the binding signal with ERF was 1.26 fold enrichment (6-mer frequency, TF over GST control); with ETV3L it was 1.2 fold enrichment (6-mer frequency, TF over GST control); in the test with ETS2, 1.25 fold enrichment (6-mer frequency, TF over GST control); with SPDEF it was 1.17 fold enrichment (6-mer frequency, TF over GST control); in the test with ETV7, 1.08 fold enrichment (6-mer frequency, TF over GST control); with ELF5 it was 1.17 fold enrichment (6-mer frequency, TF over GST control). In addition, the binding signal with ETV3 was 1.13 fold enrichment (6-mer frequency, TF over GST control); with ETV6, 1.2 fold enrichment (6-mer frequency, TF over GST control).
In the case of TCCCTT, the binding signal with ERF is 1.57 fold enrichment (6-mer frequency, TF over GST control); with ETV3L, 1.64 fold enrichment (6-mer frequency, TF over GST control); with ETS2, 1.67 fold enrichment (6-mer frequency, TF over GST control); in the test with SPDEF it was 1.61 fold enrichment (6-mer frequency, TF over GST control); with ETV7 it was 1.57 fold enrichment (6-mer frequency, TF over GST control); with ELF5, 1.72 fold enrichment (6-mer frequency, TF over GST control). The binding signal in the test with ETV3 is 1.54 fold enrichment (6-mer frequency, TF over GST control); with ETV6, 1.53 fold enrichment (6-mer frequency, TF over GST control).
As for TGCAAC, the binding signal in the test with ERF is 1.31 fold enrichment (6-mer frequency, TF over GST control); in the test with ETV3L, 1.28 fold enrichment (6-mer frequency, TF over GST control); with ETS2 it was 1.28 fold enrichment (6-mer frequency, TF over GST control); in the test with SPDEF, 1.37 fold enrichment (6-mer frequency, TF over GST control); in the test with ETV7 it was 1.19 fold enrichment (6-mer frequency, TF over GST control); in the test with ELF5, 1.23 fold enrichment (6-mer frequency, TF over GST control). The binding signal with ETV3 is 1.32 fold enrichment (6-mer frequency, TF over GST control); with ETV6 it was 1.35 fold enrichment (6-mer frequency, TF over GST control).
As for CAAATT, the binding signal is 1.17 fold enrichment (6-mer frequency, TF over GST control) with ERF; 1.18 fold enrichment (6-mer frequency, TF over GST control) with ETV3L; 1.17 fold enrichment (6-mer frequency, TF over GST control) with ETS2; 1.12 fold enrichment (6-mer frequency, TF over GST control) in the test with SPDEF; 1.14 fold enrichment (6-mer frequency, TF over GST control) with ETV7; 1.1 fold enrichment (6-mer frequency, TF over GST control) with ELF5. Further, the binding signal with ETV3 was 1.13 fold enrichment (6-mer frequency, TF over GST control); in the test with ETV6, 1.1 fold enrichment (6-mer frequency, TF over GST control).
